Source: PubChem (several laboratories)
In the library only some 2.2% were active in any assay of this set; here they are far more common.
Redox H2O2 prof = compounds producing H2O2 with reducing agent – biochemical, NIH compound library profiling, artefact control for MLSCN library redox annotation, primary screen; DTT-dependent redox cycling H2O2, phenol red/HRP absorbance; 100% = 100 µM peroxide control, 0% = buffer; 200,000 compounds, 0.03% hits; activation, % at 10 µM;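 active = activation of at least 50% relative to the plate's high and low controls in the primary single-dose screen; inactive = activation below 50%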;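 note: compound incubated with DTT at 0.8 mM final as the reducing agent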
Ins promoter up = MIN6 insulin promoter up-regulation; z-score at 5 µM; MIN6 insulin promoter-GFP reporter, high-content imaging; hits give high values; 190,000 compounds, 0.3% hits; AID 1625;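 active = z-score above 3 at 5 µM with at least 500 cells counted in the well; inconclusive = wells under 500 cells, flagged as cytotoxic or low count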
Arbovirus anti = antivirals against arbovirus infection. arbovirus infection cell-based antiviral screen. AID 1251. 200,000 compounds, 0.37% hits. inhibition, % at 10 µM; in the data active = inhibition above about 30%
NCF1 inh = inhibitors of human p47phox binding | inhibition, % at 24.7 µM | P14598 | AID 1274 | 220,000 compounds, 0.53% hits | p47phox/p22phox peptide binding, fluorescence polarization, 2 h;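 active = inhibition above about 30%, limit read from the data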
Target sequence (P14598 whole entry, looked up): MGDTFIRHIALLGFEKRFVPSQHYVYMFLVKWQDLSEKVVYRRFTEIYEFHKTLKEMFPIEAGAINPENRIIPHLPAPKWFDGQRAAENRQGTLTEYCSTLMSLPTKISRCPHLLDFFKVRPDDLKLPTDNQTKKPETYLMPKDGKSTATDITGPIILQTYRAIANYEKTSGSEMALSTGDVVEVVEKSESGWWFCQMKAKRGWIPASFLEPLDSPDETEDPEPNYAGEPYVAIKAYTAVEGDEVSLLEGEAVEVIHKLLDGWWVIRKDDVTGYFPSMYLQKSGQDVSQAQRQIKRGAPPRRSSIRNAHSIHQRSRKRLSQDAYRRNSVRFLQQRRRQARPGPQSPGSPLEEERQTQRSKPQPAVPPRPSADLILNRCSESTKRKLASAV
Autophagy HCS = alters autophagy in cells; MEF GFP-LC3 puncta imaging; test concentration mostly 10 µM; calls only at 10 µM (by protocol); 190,000 compounds, 0.98% hits;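 active = percentage of spot-positive cells more than 3 SD above its plate mean, without a fluorescence outlier flag or 80% toxicity; inconclusive = no clear call, values can overlap the other calls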
HMGR II inh = inhibitors of class II HMG-CoA reductase from Enterococcus faecalis; inhibition, % at 10 µM; AID 1066; 190,000 compounds, 0.41% hits; purified E. faecalis HMGR, NADPH absorbance 340 nm kinetic;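 active = inhibition above a set limit, the median over all tested compounds plus 3 SD, cut at about 9.5% in these data; inconclusive = no clear call, values can overlap the other calls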;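 note: enzyme runs in reverse so mevalonate oxidation gives rising NADPH absorbance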
Large screens that a line does not name were inactive.

COc1ccc(CCNCc2sccc2C)cc1OC	none
CN1C(=O)/C(=C\c2ccc(N3CCCCC3)o2)C(=O)NC1=S	none
CCOc1ccc(C2CC(c3c(O)n(C)c(=O)n(C)c3=O)=NN2)cc1 (centres undefined)	NCF1 inh 61 (no result: Redox H2O2 prof, Arbovirus anti, Autophagy HCS, HMGR II inh)
C/C(=N\Nc1ccccc1)c1c(O)n(Cc2ccccc2)c(=O)[nH]c1=O	none
COc1ccc2[nH]cc(CCN)c2c1	none
C=CCn1c(=O)c(C=Nc2cccnc2Cl)c(O)n(CCCC)c1=O	none
Cc1ccc(-n2c(O)c(/C=N/Nc3ccccc3)c(=O)[nH]c2=O)cc1C	NCF1 inh 40 (no result: Redox H2O2 prof, Arbovirus anti, Autophagy HCS, HMGR II inh)
O=C(c1c[nH]c2ccc(S(=O)(=O)N3CCOCC3)cc2c1=O)N1CCC2(CC1)OCCO2	none
CN1C2c3ccccc3C3C4c5ccccc5C(C31)C(C2[N+](=O)[O-])N4C (centres undefined)	NCF1 inh 91.8 (no result: Redox H2O2 prof, Arbovirus anti, Autophagy HCS, HMGR II inh)
COc1ccc(C2NCc3ccc4c(c3-n3cccc32)OCO4)cc1O (centres undefined)	Autophagy HCS active
CNC(=O)c1cccn(Cc2cccc(C(F)(F)F)c2)c1=O	none
CC(=O)c1c(C)n(CC2CCCO2)c2ccc(O)cc12 (centres undefined)	none
CN1CCN(c2ccc(/C=C3\C(=O)NC(=S)N(c4cccc(Br)c4)C3=O)o2)CC1	Arbovirus anti 37 (no result: Ins promoter up)
NNc1n[nH]c(=S)n1N	none (no result: Redox H2O2 prof, Ins promoter up, Arbovirus anti, Autophagy HCS, HMGR II inh)
CCCCCCn1c(O)c(C=Nc2ccccc2N2CCOCC2)c(=O)[nH]c1=S	Ins promoter up 3.25 (no result: Redox H2O2 prof, Arbovirus anti, Autophagy HCS, HMGR II inh)
CCCNc1nc(OC)nc(N2CC3CC(C2)c2cccc(=O)n2C3)n1 (centres undefined)	HMGR II inh 9.9
Cc1ccc2c(c1)C1CN(C)CCC1N2C(=O)c1cn(-c2ccccc2)nc1-c1ccccc1 (centres undefined)	Autophagy HCS active
CC(C)CC(NC(=O)C1CCCCC1)C(=O)N1CCC2(CC1)OCCO2 (centres undefined)	none
CCC(C)N1C(=O)/C(=C\c2ccc(N3CCCCCC3)cc2)C(=O)NC1=S (centres undefined)	NCF1 inh 56
CCNC(=S)N1CCn2cccc2C1c1cccnc1 (centres undefined)	none
Cc1ccc(-n2cc(CNC(C)Cc3cnccn3)c(-c3cccc(C)c3)n2)cc1 (centres undefined)	none
COc1ccccc1N1CCN(Cc2cc(C)c(C)cc2O)CC1	Arbovirus anti 32
COc1ccc(NC(=O)c2cn(CCC#N)nc2-c2cccc([N+](=O)[O-])c2)cc1	none (no result: Redox H2O2 prof, Arbovirus anti, Autophagy HCS, HMGR II inh)
O=c1[nH]c(O)c(/C=C2/C=CC(c3cc(Cl)ccc3Cl)=N2)c(=O)[nH]1	NCF1 inh 50.0 (no result: Redox H2O2 prof, Arbovirus anti, Autophagy HCS, HMGR II inh)
O=c1c2ccccc2[se]n1-c1ccccc1	NCF1 inh 85 (no result: Ins promoter up)
Clc1ccc(CSC(Cn2ccnc2)c2ccc(Cl)cc2Cl)cc1 (centres undefined)	HMGR II inh 11 (no result: Ins promoter up)
CCCCCCC(=O)c1c(O)n(-c2ccccc2OC)c(=O)[nH]c1=O	none
CCOP(=O)(OCC)C(NC(=O)c1cccc([N+](=O)[O-])c1)C(Cl)(Cl)Cl (centres undefined)	none (no result: Redox H2O2 prof, Arbovirus anti, Autophagy HCS, HMGR II inh)
CC(=O)c1c(C)n(Cc2ccccc2Cl)c2ccc(O)cc12	NCF1 inh 115
C[C@]12CCC(=O)C(O)=C1CC[C@@H]1[C@@H]2CC[C@]2(C)C(=O)CC[C@@H]12	none (no result: Ins promoter up)
C=CCN1C(=O)/C(=C/c2ccc3c(c2)CCCN3CCC)C(=O)NC1=S	NCF1 inh 43
CN(C)c1ccc(/C=C/[N+](=O)[O-])cc1	NCF1 inh 43
COc1cc(C)c(CN2CCN(c3ccccc3)CC2)cc1C	none
Cn1c(O)c(C(=N)COc2cccc(Cl)c2)c(=O)n(C)c1=O	none
CNC(C(=O)c1ccccc1)C(OC)c1ccc(C)cc1 (centres undefined)	none
Nc1cncc(C(=O)O)c1	none
CN(C)c1ccc(/C=C2\C(=O)NC(=O)N(Cc3ccc(F)cc3)C2=O)cc1	NCF1 inh 96.6 (no result: Redox H2O2 prof, Ins promoter up, Arbovirus anti, Autophagy HCS, HMGR II inh)
c1ccc(-c2nc(N3CCOCC3)s[n+]2-c2ccccc2)cc1	NCF1 inh 41
COc1ccc(CCN(C)Cc2ccc(F)cc2F)cc1OC	Arbovirus anti 71
CCCCCCCCCOc1ccc2[nH]cc(CCN)c2c1	Ins promoter up inconclusive, NCF1 inh 92 (no result: Redox H2O2 prof, Autophagy HCS)
CCC(C)N1C(=O)/C(=C\c2cc3c4c(c2)CCCN4CCC3)C(=O)NC1=S (centres undefined)	NCF1 inh 63
CCN1C(=O)/C(=C/c2ccc3c(c2)CCN3CCCCl)C(=O)NC1=S	none
Cc1nn(Cc2ccccc2)c(Cl)c1C(=O)NC1CCCc2ccccc21 (centres undefined)	Arbovirus anti 30, Autophagy HCS active
COc1ccccc1-n1c(-c2cccs2)nc2ccccc2c1=O	none
CCCCn1c(O)c(/C=N/N2CCOCC2)c(=O)[nH]c1=S	none (no result: Redox H2O2 prof, Arbovirus anti, Autophagy HCS, HMGR II inh)
Clc1ccc(OCC#CCN2CCCCCC2)cc1	none
C=C1[C@@H](C)[C@H]2[C@H](Cc3ccccc3)NC(=O)[C@]23OC(=O)/C=C/[C@H](O)CCC[C@@H](C)C/C=C/[C@H]3[C@@H]1O	NCF1 inh 31 (no result: Redox H2O2 prof, Autophagy HCS, HMGR II inh)
CCCn1cc(C(=O)O)cn1	HMGR II inh 14.4
c1ccc(-c2[nH]c[n+](CC3CO3)c2-c2ccccc2)cc1 (centres undefined)	NCF1 inh 31
CCOc1cc(C2C(C#N)=C(N)Oc3c2c(=O)oc2ccccc32)ccc1OC(=O)c1cccs1 (centres undefined)	none
CN1C(=O)/C(=C\c2ccc(N3CCCCCC3)cc2)C(=O)NC1=S	none (no result: Redox H2O2 prof, Arbovirus anti, Autophagy HCS, HMGR II inh)
CCOc1ccccc1-n1c(O)c(C=NCCCN(CC)CC)c(=O)[nH]c1=O	none
C[C@H]1CCC/C=C/C2C[C@H](O)CC2[C@H](O)/C=C/C(=O)O1 (some centres undefined)	Autophagy HCS active (no result: Ins promoter up)
CN(C)c1ccc(/C=C2/C(=O)NC(=O)N(CCc3ccc(F)cc3)C2=O)cc1	none (no result: Ins promoter up)
CCN1C(=O)/C(=C\c2ccc([N+](=O)[O-])s2)C(=O)NC1=S	HMGR II inh 11 (no result: Ins promoter up)
Nc1ccc(S(=O)(=O)N2CCCCC2c2cccnc2)cc1 (centres undefined)	none
Cn1c(O)c(C2=NNC(c3ccc(Cl)cc3)C2)c(=O)n(C)c1=O (centres undefined)	none (no result: Redox H2O2 prof, Arbovirus anti, Autophagy HCS, HMGR II inh)
CC(C)C[C@H](NC(=O)[C@@H]1CCCN1C(=O)[C@@H](N)Cc1ccc(O)cc1)C(=O)NCC(N)=O	HMGR II inh 18 (no result: Ins promoter up)
O=C1NC(=O)C(CCc2ccncc2)(Cc2ccc(OCc3ccccc3)cc2)C(=O)N1	none (no result: Redox H2O2 prof, Arbovirus anti, Autophagy HCS, HMGR II inh)
CN1/C(=C\C=C\C2=[N+](C)c3ccc4ccccc4c3C2(C)C)C(C)(C)c2ccccc21	Ins promoter up inconclusive, Autophagy HCS active
COc1cc(CN2CCN(c3cc(C)ccc3C)CC2)ccc1O	Autophagy HCS active
Cc1oc2ccc(OC(=O)N(C)C)cc2c1C(=O)OC(C)C	Arbovirus anti 32
CC1CCC/C=C/C2CC(O)CC2C(O)/C=C/C(=O)O1 (centres undefined)	Ins promoter up inconclusive
